# Results taken from PubChem BioAssay (NCI).
# The panel holds about 79,000 compounds, 15% with a hit somewhere; the sample as a whole holds those more often. Values without a mark were called inactive. Calls of active or inactive are those of the source. Rule as the data show it: active = growth inhibition above about 70%; inactive = the rest.
# What was measured:
# [1] = NCI Yeast Anticancer Drug Screen. Data for the rad50 strain (AID 155);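 also: 0% = growth of vehicle-only cultures of the same strain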; conditions: S. cerevisiae rad50 strain growth inhibition; at 50.0 µM; active compounds read high
# Procedure, shortened: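 Growth of the mutant yeast was measured after compound exposure and referenced to vehicle-treated cultures.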
# [2] = NCI Yeast Anticancer Drug Screen. Data for the mec2-1 strain (AID 157); conditions: S. cerevisiae mec2-1 strain, at 50.0 µM, active compounds read high
# Procedure, shortened: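 Vehicle-treated cultures served as reference for growth inhibition of compound-exposed mec2-1 yeast.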
# [3] = NCI Yeast Anticancer Drug Screen. Data for the sgs1 mgt1 strain (AID 161);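 also: 0% = growth of cultures given vehicle only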; conditions: S. cerevisiae sgs1 mgt1 strain, at 50.0 µM, active compounds read high
# Procedure, shortened: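 Mutant yeast exposed to compound; growth scored against vehicle-only wells.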
# [4] = NCI Yeast Anticancer Drug Screen. Data for the cln2 rad14 strain (AID 165);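 also: 0% = growth equal to vehicle treated cultures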; conditions: S. cerevisiae cln2 rad14 strain, at 50.0 µM, active compounds read high
# Procedure, shortened: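 Each compound was tested on cln2 rad14 yeast. Inhibition of growth was calculated against vehicle-exposed controls.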
# [5] = NCI Yeast Anticancer Drug Screen. Data for the bub3 strain (AID 167); conditions: S. cerevisiae bub3 mutant strain, at 50.0 µM, active compounds read high
# Procedure, shortened: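 Whole-cell yeast assay. The mutant strain was incubated with compounds, and growth inhibition was determined by comparison with vehicle-treated cells.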
# [6] = NCI Yeast Anticancer Drug Screen. Data for the mlh1 rad18 strain (AID 175); conditions: S. cerevisiae mlh1 rad18 strain growth inhibition; at 50.0 µM; active compounds read high
# Procedure, shortened: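 Vehicle-treated cultures served as the reference for growth inhibition in a yeast strain carrying DNA damage repair alterations exposed to each compound.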
Structure (SMILES),growth inhibition [1],growth inhibition [2],growth inhibition [3],growth inhibition [4],growth inhibition [5],growth inhibition [6]
NC(=O)c1cnn(CCO)c1N,0.2%,-3.35%,2.55%,-15.6%,2.85%,12.6%
Cc1cccc(C(C#N)C(=O)CCCC(=O)Nc2ccccc2[N+](=O)[O-])c1 (stereo not drawn),-44.1%,9.4%,5.15%,-36.6%,6.9%,11%
COC1=C(OC)C(=O)C(Sc2ccc3ccccc3c2)=C(Cl)C1=O,95.2% (active),94.2% (active),93.8% (active),94.4% (active),91.7% (active),91.1% (active)
CC#CCOC(=O)c1ccccc1OC(C)=O,27.8%,-1.75%,23.9%,9.7%,26.9%,19.1%
CC(=O)Nc1nc(C)c(CC/C=C/c2ccc([N+](=O)[O-])cc2)c(=O)[nH]1,4.75%,32.6%,-3.8%,2.95%,-8.15%,-6.1%
CC1=CC(=O)c2ccc3c4ccccc4n(C)c3c2C1=O,-16.7%,-35.1%,-13.9%,0.2%,-2.9%,-19.9%
COC(=O)c1ccc(N=Nc2ncc(CC(NC(C)=O)C(=O)OC)[nH]2)cc1 (stereo not drawn),-16.9%,-46.9%,20.9%,-34.5%,4.2%,-13.4%
Cc1cc(N=C2C=CC(=O)C=C2)ccc1O,40.5%,21.6%,30.4%,10.2%,15.9%,25.6%
Nc1nn2c(nc(N)c3c(N)[nH]nc32)c1N=Nc1ccc(Br)cc1,-1.35%,11.8%,-4.95%,10.2%,13.2%,0.1%
O=C(NCc1ccccc1)C1CCN(Cc2c[nH]c3ccccc23)CC1,-0.3%,-4.4%,3.15%,16.5%,1.7%,28.7%
O=[N+]([O-])c1cccc(-c2csc(NNC3=NC/C(=C/c4ccc5c(c4)OCO5)S3)n2)c1,33.5%,-7.9%,33%,-33.5%,23.6%,22.1%
O=C1N(CC2CO2)CCN1CC1CO1 (stereo not drawn),-22.4%,-10.2%,-5.3%,-5.15%,-20.4%,-76%
CCOC(=N)c1ccc(C(=N)OCC)cc1,-11.2%,-29.4%,-29.4%,-20.8%,-32.5%,-41.7%
CCOC(=O)c1ccccc1C(=O)c1ccccc1O,-5.8%,-18%,-1.6%,-0.45%,-5.45%,18.4%
C/C(=N/NC(N)=O)c1ccc([N+](=O)[O-])o1,29.9%,9.9%,30.8%,16.1%,14.9%,47.2%
OC(CC1CCCC(CC(O)c2ccccc2)N1CCc1ccccc1)c1ccccc1 (stereo not drawn),24.8%,-1.3%,22.4%,35.4%,38.2%,21.2%
CC1(C)Oc2ccc3c(=O)c(-c4ccccc4)c(-c4ccccc4)oc3c2C1C(=O)O (stereo not drawn),12.5%,-1.35%,-17.6%,12.8%,0.25%,10.8%
O=C1CCc2c(Cl)sc(Cl)c21,20.1%,5.5%,13.8%,-32.2%,4.1%,9.95%
NNS(=O)(=O)c1ccc(N)cc1,5.6%,1.3%,-5.4%,-35%,18.8%,5.15%

Structure (SMILES),growth inhibition [1],growth inhibition [2],growth inhibition [3],growth inhibition [4],growth inhibition [5],growth inhibition [6]
[CH3][Ge]([CH3])([CH3])/[C](=[C](\c1ccccc1)[Ge]([CH3])([CH3])[CH3])c1ccccc1,39.6%,-3.5%,10%,9.6%,-1.5%,9.65%
C1OCC(C2OCOC2C2OCOC2C2COCO2)O1 (stereo not drawn),7.8%,20.9%,-5.25%,-8.65%,34.9%,9.5%
CCOC(=O)C1CC1c1ccccc1 (stereo not drawn),6.1%,-7.9%,-0.25%,-8.65%,-3.6%,8.5%
Cc1ccc(S(=O)(=O)N2CCC(C(=O)N3CCCC3)(c3cccc(C)c3)CC2)cc1,-55.5%,-35.4%,-46.4%,0.1%,-38.5%,-43.1%
CC(=O)OC1CC2CCC1(c1ccccc1)C2 (stereo not drawn),0.85%,-25.1%,0.4%,14.4%,-1.2%,3.15%
O=C(O)/C=C/S(=O)(=O)Cc1ccccc1,8.7%,-6.4%,2.7%,-27.3%,7.5%,6.75%
CSc1ncc(C=O)n1Cc1ccccc1,-4.35%,6.7%,0.3%,-34.5%,2.15%,5.6%
CN1CC(C(N)=O)=CC(C(N)=O)C1 (stereo not drawn),-5.25%,-9.2%,-8.15%,-0.6%,9.25%,7.5%
S=C(Nc1ccc(N=Nc2ccccc2)cc1)SCc1ccc(Cl)cc1,28.4%,3.6%,20.6%,13.1%,-2.75%,14%
N#Cc1ccc(/C=C/C(=O)c2ccccc2)cc1,13.4%,-20.1%,5.8%,6.8%,13.9%,9.05%
CCCCCCCCC(C)(C)O,-3.15%,-3.55%,-1.25%,3.05%,5.65%,-4.45%
OCCSc1ccc(Cl)cc1,14.4%,25.9%,5.95%,-31.5%,12.8%,27.5%
CCOc1ccc(/C=C2\CCc3ccccc3C2=O)cc1,16.4%,16.6%,22.7%,20.9%,26.9%,21.6%
Nc1ccc(F)c([N+](=O)[O-])c1,-6.05%,0.65%,-1.6%,-23.6%,-1.55%,-1.2%
O=C(c1nc2ccccc2[nH]1)N1CCN(c2ccccc2)CC1,2.95%,-1.55%,-9%,5.55%,1.35%,7.3%
CC(C)(C)CC(C)(C(=O)O)C(C)(C)C (stereo not drawn),4%,9.25%,-3.25%,-12.6%,3.15%,14.7%
C/C=C/C(=O)OCCOc1ccccc1-c1ccccc1,15.5%,16.3%,4.35%,-16.3%,25.2%,20.1%
Cc1ccc(C(=O)NCCN2CCCC2)c([N+](=O)[O-])c1OCc1ccccc1,6.15%,-20%,4.8%,-22.9%,-4.85%,-5.8%
CCCCCc1cc[n+](CC(=O)c2ccccc2)cc1,4.45%,0.7%,-12.1%,-62.7%,-10.4%,12.8%
